# Source: PubChem
# In the library only some 2.2% were active in any assay of this set; here they are far more common.
# KLF5 inhibitor = inhibitors of KLF5 expression; hit rate 0.23% among 290,000; inhibition, % at 5 µM; DLD-1 KLF5 promoter-luciferase reporter, luminescence;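 active = inhibition above a per-plate limit of that plate's mean compound inhibition plus 3 SD, cut at about 60% in these data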;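 also: 0% = DMSO wells and 100% = LY294002 at 200 µM; higher means less KLF5 promoter-driven luciferase light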
# Ba/F3 V617F tox = reduce viability of Ba/F3 cells dependent on JAK2V617F. Ba/F3 EpoR-JAK2V617F viability, ATP luminescence. inhibition, % at 5.6 µM. hit rate 1.1% among 220,000. AID 1446;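 active = inhibition above the campaign mean plus 3 SD over all tested compounds, cut at about 24% in these data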;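 also: cytokine-independent growth of Ba/F3 cells driven by EpoR plus mutant JAK2; 0% = DMSO-treated cells and 100% = JAK inhibitor I control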
# BaF3 tox = parental Ba/F3 viability inhibition as JAK2V617F counter-screen; inhibition, % at 5.6 µM; CellTiter-Glo ATP luminescence; hit rate 1.1% among 220,000;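 active = inhibition above a per-campaign cutoff, the mean inhibition of all tested compounds plus 3 SD, cut at about 27% in these data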;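 also: 0% = DMSO wells and 100% = JAK Inhibitor I control wells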
# aSyn 5UTR inh = 5' untranslated region of α-synuclein, MLPCN primary screen; alpha-synuclein 5'UTR reporter, inhibitor activity; AID 1813; inhibition, % (tested at 7.5 µM); hit rate 0.82% among 300,000; in the data active = inhibition above about 60%;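 also: H4 neuroglioblastoma cells stably carrying SNCA 5'UTR luciferase fusion; 0% = DMSO wells and 100% = positive control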
# APP transl inh = APP translation inhibition; SH-SY5Y APP 5'UTR-luciferase reporter, luminescence; inhibition, % at 2 µM; hit rate 0.82% among 190,000;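 active = inhibition above a set limit, derived from the sample mean plus 3 SD, cut at about 45% in these data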
# IEC-6 tox = counter-screen for KLF5 inhibitors: cytotoxicity in IEC-6 cells; hit rate 0.78% among 290,000; inhibition, % at 5 µM; AID 1825; IEC-6 cytotoxicity, luminescence viability;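 also: 0% = plate median of test compound wells and 100% = cytotoxic reference compound wells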
# IEC-6 tox confirm = confirmation of cytotoxic compounds in rat IEC-6 intestinal epithelial cells; inhibition, % at 5 µM; shares compounds with IEC-6 tox; IEC-6 rat intestinal epithelial viability, luminescence; hit rate 63% among 1,900;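 also: 0% = vehicle and 100% = reference cytotoxic drug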
# Starred values were filed as active, the others as inactive; · = no result shown. Rule as the data show it, unless noted: active = inhibition above about 22%; inactive = the rest.
SMILES,KLF5 inhibitor,Ba/F3 V617F tox,BaF3 tox,aSyn 5UTR inh,APP transl inh,IEC-6 tox,IEC-6 tox confirm
CC1CCCN(S(=O)(=O)c2ccc(C(=O)Nc3nnc(-c4ccco4)o3)cc2)C1 (centres undefined),51,·,·,57,·,25*,16
COc1ccc(-c2nc(CCl)cs2)cc1,-29,-3,0,-142,-4,-2,·
COC(=O)c1ccc(OC)c(CN2CCCN(Cc3cc(C)ccc3C)S2(=O)=O)c1,-44,·,·,6,·,-1,·
O=C(O)c1ccc2c(=O)n3c(nc2c1)/C(=C/c1ccccc1C(F)(F)F)CCCC3,-5,3,7,2,-2,-3,·
Cc1cccc(-c2nnc3n2N=C(c2ccccc2Br)CS3)c1,7,37*,33*,39,-16,34*,21
CCCn1c(=N)n(CC(O)COc2ccc(C)cc2)c2ccccc21 (centres undefined),-13,0,4,-23,·,-2,·
Cc1oc(-c2cccc(C(F)(F)F)c2)nc1CN1CCOCC1,-14,1,6,·,-2,-8,·
CCC(C)n1c(SCC(=O)NC(=O)c2cccn2C)nc2ccccc2c1=O (centres undefined),21,4,3,-27,-14,33*,29*
O=c1[nH]c(=O)n([C@H]2C[C@H](O)[C@@H](CO)O2)cc1C(F)(F)F,7,96*,88*,77*,59*,85*,80*
O=[N+]([O-])c1c(Nc2ccc(O)cc2)cc(Cl)c2nonc12,26,·,·,47,·,101*,68*
O=C(CN1CCN(c2ccccc2Cl)CC1)NC1CCCc2ccccc21 (centres undefined),3,2,3,-11,-19,-2,·
C=CCOc1ccccc1CN1CCC(n2nccc2NC(=O)c2ccccc2)CC1,-25,·,·,-7,·,0,·
CCN1CCS/C1=C\C=C\C1=[N+](CC)CCS1,5,101*,90*,19,-3,37*,31*
CC1(C)N=C(N)N=C(N)N1c1cccc(C(=O)O)c1,-13,-1,1,-4,4,37*,3
COc1c(O)c(O)c2oc(-c3ccccc3)cc(=O)c2c1OC,-23,2,-2,-6,13,-3,·
CCOc1ccc(S(=O)(=O)Nc2cc(SCC(=O)O)c(O)c3ccccc23)cc1,-14,·,·,48,·,49*,1
Cc1ccc([N+](=O)[O-])c(C)[n+]1C,-26,8,9,-3,9,0,·
COc1ccc(-n2c(-c3ccccc3)nnc2-c2ccc(Cl)cc2)cc1,6,-1,2,1,-14,-8,·
COc1ccc(C2CC(=O)N(C)c3ccccc3S2)cc1 (centres undefined),-30,4,-6,-38,-6,24*,9
CCCc1cc(-c2nc(N)ncc2-c2csc(C)n2)c(O)cc1OC,-4,-3,2,23,5,0,·
O=C(NC(=S)Nc1ccc(F)cc1)C1CCCCC1,-88,·,·,-63,·,-2,·
COc1ccc(-c2ccc(CCC(=O)O)n2-c2ccccc2OC)cc1,36,·,·,-45,·,41*,-3
COc1cccc(CNC(=O)CNS(=O)(=O)c2ccc(Br)s2)c1,-6,·,·,0,·,0,·
COc1ccc(S(=O)(=O)N2CCN(Cc3ccco3)CC2)cc1,-1,·,·,-1,·,6,·
O=C(Nc1ccncc1)C1CCCN(S(=O)(=O)c2cccc3cccnc23)C1 (centres undefined),47,85*,70*,27,76*,56*,46*
SMILES,KLF5 inhibitor,Ba/F3 V617F tox,BaF3 tox,aSyn 5UTR inh,APP transl inh,IEC-6 tox,IEC-6 tox confirm
COc1cc(OC)cc(C(=O)N2CCN(C(=O)c3ccc(OC)c(OC)c3)CC2)c1,4,0,3,39,-3,-1,·
N#CC1=C(N)Oc2cc(N)ccc2C1c1cc(Br)cs1 (centres undefined),1,·,·,-75,·,24*,10
Cc1cccc(Nc2ncnc3ccc(Br)cc23)c1,5,7,10,3,-12,42*,42*
Cc1nn(-c2cc(N3CCCCC3)ccc2N)c(=O)c2ccccc12,-31,-7,-2,-5,-6,-7,·
CCn1c(C)c(C)c2cc(C(=O)N3CCc4ccccc4C3)ccc21,-4,·,·,-6,·,46*,30*
CCn1c(=O)[nH]c2ccccc2c1=O,-13,-3,-3,-7,7,-6,·
COc1ccc(C2=Nn3c(nnc3-c3ccccc3OC)SC2)cc1OC,55,93*,89*,107*,96*,92*,72*
COc1cc(/C=C2/N=C(c3ccccc3)OC2=O)c(F)cc1OCc1ccccc1,·,·,·,0,·,·,·
COc1cc(C(=O)NCC(=O)N2CCN(S(=O)(=O)c3cc(C)ccc3C)CC2)cc(OC)c1OC,14,·,·,-75,·,30*,17
COc1cccc2sc(Nc3nc(-c4ccccn4)cs3)nc12,25,51*,53*,52,84*,89*,96*
CC[n+]1c(C)sc2c3ccsc3ccc21,-11,-4,2,-24,11,-15,·
CN1CCc2nc(NC(=O)COc3ccc4ccccc4c3)sc2C1,-14,9,8,-6,8,38*,18
CC1=Nc2cc(C(=O)NCC3CCCO3)ccc2Sc2ccc(C)cc21 (centres undefined),61,·,·,44,·,79*,53*
CO/N=C/c1ccc(OC)c(Oc2nc(OC)cc(OC)n2)c1,14,-1,10,8,66*,28*,3
COc1cc2ncnc(NCc3ccc(Cl)cc3)c2cc1OC,-4,2,9,-17,-6,29*,23*
CCCCCCn1c2c(c(=N)c3c1CCC3)CCC2,55,98*,78*,67*,-16,24*,26*
CCOc1ccc(C(=O)NCC(=O)NNC(=O)CN(C)S(=O)(=O)c2ccc(Cl)cc2)cc1,·,·,·,14,·,·,·
COc1ccc([N+](=O)[O-])cc1NC(=O)C1CCCN1S(=O)(=O)c1cccs1 (centres undefined),·,·,·,13,·,·,·
O=C(CCc1ccccc1)Nc1ccc(Cl)cn1,20,67*,51*,-314,75*,68*,40*
Cc1cnc(NC(=O)CCc2ccccc2)s1,-38,·,·,-383,·,31*,13
O=C(OCn1ncc(Br)c(Br)c1=O)c1ccc(F)cc1,26,85*,93*,64*,96*,36*,62*
COCCn1c(SCC(=O)NC2CCCC2)nc2c(c1=O)SCC2,-30,·,·,-28,·,2,·
COc1cccc(NS(=O)(=O)c2ccc3c(c2)CCN3C(C)=O)c1,-1,·,·,-19,·,6,·
Cc1ccc(-n2c(Cl)c(Cl)nc(Cl)c2=O)cc1,21,96*,58*,·,97*,41*,40*
Clc1ccc(-n2cc(COCc3ccccc3)nn2)cc1,-101,2,10,-27,-170,1,·
CSc1nsc(N/N=C/c2ccccc2)c1C#N,-6,0,5,-150,-43,34*,33*
CCOc1ccc(S(=O)(=O)n2cc(F)c(=O)[nH]c2=O)cc1[N+](=O)[O-],-2,·,·,3,·,55*,12
COc1cc2ncnc(Nc3cccc(Cl)c3)c2cc1OC,-32,2,-1,·,·,21,·
